According to PubChem BioAssay (Tox21):
Results filed as inconclusive are left out. Where a call stands in place of a potency, no number is given. Active and inactive are the calls of the source. Unless noted, the call rests on the fitted dose curve; in most records, active means well fitted curve in the direction sought with a large enough effect in the repeat runs; inconclusive means weak or mixed curves; inactive means no such curve, though single readings can be large; an effect the other way counts as inactive or inconclusive.

What was measured:
[1] = qHTS assay to identify small molecule antagonists of the vitamin D receptor (VDR) signaling pathway - cell viability counter screen (AID 743225); further: nearly all actives have a fitted effect of over 50% in size; further: potency means the concentration at half of the fitted maximal effect
Procedure, shortened: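 Viability counter screen run in the same wells as the beta-lactamase reporter assay: HEK 293T VDR-UAS-bla cells, 16 h compound exposure at 37C with 3 nM (final) 1-alpha,25-dihydroxyvitamin D3. CellTiter-Glo luminescence, 30 min, room temperature.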

[2] = qHTS assay to identify small molecule agonists of the NFkB signaling pathway (AID 1159509; active means well fitted curve in the direction sought with a large enough effect in the signal ratio in the repeat runs, not every such curve was filed as active; the % refers to the signal ratio)
Procedure, shortened: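 Agonist activity was read as beta-lactamase-driven FRET change (460 and 530 nm emission, 405 nm excitation) following 1.5 hr substrate loading at room temperature. Beforehand, ME-180 NFkB-bla reporter cells were treated with compounds for 5 hr at 37 C.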

[3] = qHTS assay to identify small molecule agonists of the NFkB signaling pathway - cell viability counter screen (AID 1159515; calls by dose curve; further: nearly all actives have a fitted effect of over 55% in size)
Procedure, shortened: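 Cells are seeded (2,000 NFkB-bla ME-180 per well), rested overnight, and dosed with DMSO-dissolved compounds for 5 hr at 37 C. Viability is then read by CellTiter-Glo luminescence after 30 min at room temperature.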

[4] = qHTS assay to identify small molecule agonists of the endoplasmic reticulum stress response signaling pathway - cell viability counter screen (AID 1159517; calls by dose curve;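 further: HeLa cells carrying an ER stress response element beta-lactamase reporter; nearly all actives have a fitted effect of over 50% in size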)
Procedure, shortened: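 In parallel with the ESRE reporter read, cytotoxicity was scored by CellTiter-Glo luminescence (30 min, room temperature) on HeLa ESRE-bla cells dosed for 5 hr.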

[5] = biological target: Nuclear receptor ROR-gamma (Homo sapiens) (UniProt P51449); experiment: qHTS assay to identify small molecule antagonists of the retinoid-related orphan receptor gamma (ROR-gamma) signaling pathway (AID 1159521; further: nearly all actives have a fitted effect of over 50% in size; further: potency means the concentration at half of the fitted maximal effect)
Procedure, shortened: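 Luminescence readout (ONE-Glo, 30 min RT) after 16 h doxycycline induction; loss of signal scored as antagonism. CHO cells with TET-inducible RORγ and RORE-LUC reporter; compounds added 2 h before 1 uM final doxycycline.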

[6] = qHTS assay to identify small molecule agonists of the AP-1 signaling pathway - cell viability counter screen (AID 1159525; calls by dose curve; further: nearly all actives have a fitted effect of over 55% in size; further: potency means the concentration at half of the fitted maximal effect)
Procedure, shortened: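 Same-well cytotoxicity counter screen of the Tox21 10K library in ME-180 cells. The readout is ATP-dependent luminescence after 5 h compound treatment. Data are normalised to DMSO and tetra n-octyl ammonium bromide controls.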

[7] = qHTS assay to identify small molecule agonists of the RXR signaling pathway - cell viability counter screen (AID 1159529); further: nearly all actives have a fitted effect of over 50% in size; further: potency means the concentration at half of the fitted maximal effect
Procedure, shortened: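 Luminescence from CellTiter-Glo (30 min, RT) measured viability in the same wells as the beta-lactamase reporter readout. Cells: GeneBLAzer RXR-alpha HEK 293T, 2% charcoal-stripped FBS. Compound exposure 16 hr, 37 C.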

[8] = qHTS assay to identify small molecule antagonists of the retinoid acid receptor (RAR) signaling pathway - cell viability counter screen (AID 1159551); further: nearly all actives have a fitted effect of over 35% in size; further: potency means the concentration at half of the fitted maximal effect
Procedure, shortened: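 Cells (C3RL4) are plated, incubated overnight, dosed with compound in DMSO, then given retinol at 1 uM final. After 6 h at 37 C, CellTiter-Glo is added and luminescence read following 30 min at room temperature.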

[9] = qHTS assay to identify small molecule agonists of the vitamin D receptor (VDR) signaling pathway - cell viability counter screen (AID 743224); further: nearly all actives have a fitted effect of over 50% in size; further: potency means the concentration at half of the fitted maximal effect
Procedure, shortened: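 Cells: VDR-bla, 2,000/well, settled 4 h. Treatment: compounds in DMSO, 16 h, 37C/5% CO2. Readout: CellTiter-Glo luminescence after 30 min RT.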

[10] = qHTS assay to identify small molecule antagonists of the retinoid-related orphan receptor gamma (ROR-gamma) signaling pathway - cell viability counter screen (AID 1159520); further: nearly all actives have a fitted effect of over 50% in size; further: potency means the concentration at half of the fitted maximal effect
Procedure, shortened: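 Tet-on ROR gamma CHO cells were given compounds for 2 hr, then doxycycline hyclate at 1 uM final, and incubated 16 hr at 37 C. Viability was measured as ATP content by CellTiter-Glo luminescence.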

[11] = biological target: Retinoic acid receptor RXR-alpha (Homo sapiens) (UniProt P19793); experiment: qHTS assay to identify small molecule agonists of the RXR signaling pathway (AID 1159527; calls by dose curve; further: nearly all actives have a fitted effect of over 35% in size; further: potency means the concentration at half of the fitted maximal effect)
Chain of Retinoic acid receptor RXR-alpha (Homo sapiens) (P19793 whole entry, looked up): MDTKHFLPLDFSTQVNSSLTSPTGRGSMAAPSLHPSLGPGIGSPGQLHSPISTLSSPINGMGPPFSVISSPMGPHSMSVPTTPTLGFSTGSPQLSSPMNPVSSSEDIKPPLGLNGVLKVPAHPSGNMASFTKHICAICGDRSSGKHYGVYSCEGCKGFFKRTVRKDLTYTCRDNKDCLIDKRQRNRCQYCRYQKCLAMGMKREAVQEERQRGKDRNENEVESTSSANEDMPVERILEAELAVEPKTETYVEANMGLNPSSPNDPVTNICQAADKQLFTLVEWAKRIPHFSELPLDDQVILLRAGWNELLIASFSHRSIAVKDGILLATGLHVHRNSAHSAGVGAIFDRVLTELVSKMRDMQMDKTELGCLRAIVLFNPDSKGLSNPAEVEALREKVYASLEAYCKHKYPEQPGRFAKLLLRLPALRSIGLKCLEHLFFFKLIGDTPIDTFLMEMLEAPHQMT
Procedure, shortened: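 Agonist mode; 9-cis retinoic acid positive control. HEK 293T UAS-bla reporter cells, 2% charcoal-stripped FBS, 16 hr compound exposure at 37 C/5% CO2. LiveBLAzer B/G FRET substrate 2 hr RT; ex 405, em 460/530 nm.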

[12] = qHTS assay to identify small molecule antagonists of the retinoic acid receptor (RAR) signaling pathway (AID 1159552; further: nearly all actives have a fitted effect of over 50% in size; further: potency means the concentration at half of the fitted maximal effect)
Procedure, shortened: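 Luminescence from a RARE luciferase reporter in C3RL4 cells served as read-out. Cells received compounds together with 1 uM final retinol and incubated 6 hr at 37 C before detection reagent was added for 30 min at room temperature.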

[13] = qHTS assay to identify small molecule agonists of the retinoic acid receptor (RAR) signaling pathway (AID 1159553); conditions: C3RL4 RARE luciferase reporter, agonist, 6 h; activation: at 73.3 µM (top of the series)
Procedure, shortened: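 Seed C3RL4 reporter cells at 1,000 per well and incubate overnight at 37 C. Add compounds in DMSO, incubate 6 hr. Add luciferase reagent, wait 30 min at room temperature, read luminescence.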

[14] = qHTS assay to identify small molecule agonists of the AP-1 signaling pathway (AID 1159526; calls by dose curve)
[15] = qHTS assay to identify small molecule antagonists of the estrogen related receptor (ERR) signaling pathway - cell viability counter screen (AID 1224818)
Procedure, shortened: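 ERR cells, 2,000/well; 6 h settle at 37 C/5% CO2; compound pin transfer (DMSO); 17.5 h at 37 C; CellTiter-Fluor, 30 min, fluorescence read.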

[16] = qHTS assay to identify small molecule antagonists of the estrogen related receptor (ERR) signaling pathway (AID 1224819; further: nearly all actives have a fitted effect of over 50% in size)
Procedure, shortened: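 qHTS in ERR cells, 2,000/well, 1536 format. Cpd (DMSO) added after 6 h settle, 18 h 37 C. One-Glo luminescence, 30 min RT.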

[17] = qHTS assay to identify small molecule agonists of the estrogen related receptor (ERR) signaling pathway (AID 1224820)
Procedure, shortened: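 After 6 h plating (2,000 cells/well) and 18 h compound treatment at 37 C, ERR cells were lysed with One-Glo and luminescence read after 30 min at room temperature.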

[18] = tested on: estrogen-related receptor alpha (ERRalpha) with PGC-1alpha coactivator, human; experiment: qHTS assay to identify small molecule antagonists of the estrogen related receptor signaling pathway with the pleiotropic PPARgamma coactivator (PGC) (AID 1224821; calls by dose curve)
Procedure, shortened: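 Luminescence from One-Glo luciferase reagent (30 min, room temperature) measured after 18 h compound treatment at 37 °C. Cells carry the PGC/ERR reporter and were seeded 6 h prior to dosing.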

[19] = qHTS assay to identify small molecule antagonists of the estrogen related receptor signaling pathway with the pleiotropic PPARgamma coactivator (PGC) cell viability counter screen (AID 1224822;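 further: viability read after 17.5 h compound exposure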)
Procedure, shortened: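 Multiplexed viability counter screen run in PGC/ERR cells treated with compounds for 17.5 h at 37 C; live-cell protease signal measured by CellTiter-Fluor fluorescence.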

SMILES	Potency [1]	Potency [2]	Potency [3]	Potency [4]	Potency [5]	Potency [6]	Potency [7]	Potency [8]	Potency [9]	Potency [10]	Potency [11]	Potency [12]	Potency [13]	Potency [14]	outcome [15]	outcome [16]	outcome [17]	outcome [18]	outcome [19]
O=C1C(=O)c2ccccc2C(O)=C1C1CCC(c2ccc(Cl)cc2)CC1 (centres undefined)	5.35 µM (active)	inactive	inactive	inactive	7.5 µM (active)	inactive	inactive	inactive	–	–	–	–	–	–	–	–	–	–	–
CCOC(=O)OC(C)OC(=O)[C@@H]1N2C(=O)[C@@H](NC(=O)[C@H](N)c3ccccc3)[C@H]2SC1(C)C (some centres undefined)	inactive	inactive	inactive	inactive	inactive	inactive	inactive	inactive	inactive	inactive	inactive	inactive	inactive	–	–	–	–	–	–
O=C(O)CCc1nc(-c2ccccc2)c(-c2ccccc2)o1	inactive	inactive	inactive	–	inactive	inactive	inactive	inactive	inactive	inactive	–	–	inactive	inactive	inactive	inactive	inactive	inactive	inactive
CC(C)COCC(CN(Cc1ccccc1)c1ccccc1)N1CCCC1 (centres undefined)	–	inactive	inactive	inactive	23.7 µM (active)	–	19 µM (active)	–	–	–	–	–	–	–	inactive	–	–	–	inactive
O=C1Cc2cc(Cl)ccc2N1	inactive	inactive	inactive	–	inactive	inactive	inactive	inactive	inactive	inactive	inactive	–	inactive	inactive	–	–	–	–	–
C=C(C)[C@@H]1CCC2=CCC[C@@H](C)[C@]2(C)C1	–	inactive	inactive	–	–	inactive	–	inactive	–	inactive	–	inactive	inactive	inactive	–	–	–	–	–
Cc1cscn1	inactive	inactive	inactive	inactive	–	inactive	inactive	inactive	inactive	inactive	–	–	–	inactive	–	–	–	–	–
O=C(Cn1ccnc1[N+](=O)[O-])NCCO	inactive	inactive	inactive	–	inactive	inactive	inactive	inactive	inactive	inactive	inactive	inactive	inactive	inactive	–	–	–	–	–
CN(C(=O)CN(CCO)CC(=O)N(C)C(C)(C)Cc1ccccc1)C(C)(C)Cc1ccccc1	–	inactive	inactive	inactive	26.6 µM (active)	–	–	–	inactive	29.8 µM (active)	–	29.8 µM (active)	inactive	–	–	–	–	–	–
CCN(CC)CCNC(=O)COc1ccc(OC)cc1	inactive	inactive	inactive	–	–	inactive	inactive	inactive	inactive	inactive	inactive	inactive	–	inactive	–	–	–	–	–
CC(C)=CC(=O)C=C(C)C	inactive	inactive	inactive	inactive	–	inactive	inactive	inactive	inactive	inactive	inactive	inactive	inactive	inactive	–	–	–	–	–
Cc1cccc(N(C)C(=S)Oc2ccc3c(c2)CCC3)c1	inactive	inactive	inactive	inactive	–	inactive	–	inactive	inactive	inactive	–	inactive	inactive	inactive	–	–	–	–	–
CCCCCCCCCCCCCCN(CCO)CCO	43.6 µM (active)	inactive	inactive	–	30.6 µM (active)	54.9 µM (active)	21.9 µM (active)	61.1 µM (active)	24.5 µM (active)	61.1 µM (active)	–	30.6 µM (active)	–	–	–	–	–	–	–
CCCCCCCCCCC(=O)O	–	inactive	inactive	inactive	–	inactive	inactive	inactive	inactive	inactive	49.6 µM (active)	inactive	inactive	inactive	–	–	–	–	–
CCOc1cccc(-n2cc(C(=O)N3CCN(c4cc(C(=O)O)c5ccccc5c4)CC3)nc2-c2ccc(C)cc2)c1	–	inactive	inactive	inactive	–	–	inactive	inactive	–	–	–	inactive	inactive	–	–	–	–	–	–
CC1CC(C)C(=O)C1=O (centres undefined)	inactive	inactive	inactive	inactive	–	inactive	inactive	inactive	inactive	inactive	–	–	–	inactive	–	–	–	–	–
CCC(C)COC(=O)CC(C)C (centres undefined)	–	inactive	inactive	–	–	–	–	inactive	inactive	inactive	–	inactive	inactive	inactive	–	–	–	–	–
O=C1c2ccccc2C(=O)c2c(O)c(O)cc(O)c21	inactive	inactive	inactive	inactive	inactive	inactive	inactive	–	inactive	–	–	–	inactive	inactive	–	–	–	–	–
c1ccc(C[n+]2cccc3ccccc32)cc1	–	inactive	inactive	–	inactive	inactive	inactive	inactive	–	inactive	–	inactive	inactive	inactive	–	–	–	–	–
CC(=O)OCCN(CCOC(C)=O)c1ccc(N=Nc2ccc([N+](=O)[O-])cc2C#N)cc1	inactive	inactive	inactive	inactive	inactive	–	inactive	48.6 µM (active)	inactive	–	–	inactive	–	inactive	–	–	–	–	–
CC1(C)[C@H](C(=O)O)N2C(=O)C[C@H]2S1(=O)=O	–	inactive	inactive	–	inactive	inactive	inactive	inactive	inactive	inactive	–	inactive	inactive	–	–	–	–	–	–
C=C1c2cccc(O)c2C(O)=C2C(=O)[C@]3(O)C(O)=C(C(N)=O)C(=O)[C@@H](N(C)C)[C@@H]3[C@@H](O)[C@H]12	inactive	inactive	inactive	inactive	–	inactive	inactive	inactive	inactive	inactive	inactive	inactive	inactive	inactive	–	–	–	–	–
C[C@@H](O)[C@H]1C(=O)N2C(C(=O)O)=C([C@H]3CCCO3)S[C@H]12	–	inactive	inactive	–	inactive	–	inactive	inactive	–	inactive	inactive	inactive	inactive	–	–	–	–	–	–
